Assay results as given in article PMC5700166.

Key:
Assay in all cases: protein-binding microarray (PBM); PBM: ~300 nM protein, 6 mM HEPES pH 7.8, 80 mM KCl, 0.5 mM EDTA, 0.5 mM EGTA, 6% glycerol, 35 ng/ul poly-dIdC, 1% milk, 1 h, room temperature; Ap Aiptasia and Nv Nematostella (sea anemones) / Co Capsaspora / Aq Amphimedon (sponge) / Dm Drosophila / Hu human; RHD is the Rel homology domain; high values mean tight binding
Conditions in all cases: dsDNA, one strand shown
GST-Ap-NF-kB RHD = target: T1, GST-Ap-NF-kB RHD (Exaiptasia pallida (Aiptasia), UniProt A0A913YAJ5 2-422)
T1 sequence: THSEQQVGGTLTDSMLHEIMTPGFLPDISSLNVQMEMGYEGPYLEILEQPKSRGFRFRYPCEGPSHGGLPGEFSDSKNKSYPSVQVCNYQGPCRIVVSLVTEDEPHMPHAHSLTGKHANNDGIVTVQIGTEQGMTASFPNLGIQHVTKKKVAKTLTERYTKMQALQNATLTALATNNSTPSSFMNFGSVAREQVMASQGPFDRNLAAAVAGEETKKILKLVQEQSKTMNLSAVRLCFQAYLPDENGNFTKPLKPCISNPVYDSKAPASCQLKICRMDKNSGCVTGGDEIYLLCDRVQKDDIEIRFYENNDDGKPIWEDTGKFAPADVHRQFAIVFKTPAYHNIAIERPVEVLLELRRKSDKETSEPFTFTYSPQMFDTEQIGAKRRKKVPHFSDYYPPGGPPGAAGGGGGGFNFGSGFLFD

[1] = target: T2, GST-Nv-NF-kB (Cys allele) (Nematostella vectensis, UniProt E5G601 2-411)
T2 sequence: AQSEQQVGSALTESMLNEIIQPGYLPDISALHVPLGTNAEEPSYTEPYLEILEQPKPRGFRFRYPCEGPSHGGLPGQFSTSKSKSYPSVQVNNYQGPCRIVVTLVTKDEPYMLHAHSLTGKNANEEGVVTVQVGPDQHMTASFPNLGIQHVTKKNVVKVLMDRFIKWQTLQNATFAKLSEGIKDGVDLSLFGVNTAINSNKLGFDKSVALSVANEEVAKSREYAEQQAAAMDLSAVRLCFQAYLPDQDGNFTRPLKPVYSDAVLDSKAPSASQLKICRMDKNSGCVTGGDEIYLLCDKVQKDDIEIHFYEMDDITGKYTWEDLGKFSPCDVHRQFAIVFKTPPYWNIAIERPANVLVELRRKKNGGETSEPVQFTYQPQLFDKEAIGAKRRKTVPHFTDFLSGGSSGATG

GST-Co-NF-kB = target: T3, GST-Co-NF-kB (Capsaspora owczarzaki, UniProt F1ARL5 200-546)
T3 sequence: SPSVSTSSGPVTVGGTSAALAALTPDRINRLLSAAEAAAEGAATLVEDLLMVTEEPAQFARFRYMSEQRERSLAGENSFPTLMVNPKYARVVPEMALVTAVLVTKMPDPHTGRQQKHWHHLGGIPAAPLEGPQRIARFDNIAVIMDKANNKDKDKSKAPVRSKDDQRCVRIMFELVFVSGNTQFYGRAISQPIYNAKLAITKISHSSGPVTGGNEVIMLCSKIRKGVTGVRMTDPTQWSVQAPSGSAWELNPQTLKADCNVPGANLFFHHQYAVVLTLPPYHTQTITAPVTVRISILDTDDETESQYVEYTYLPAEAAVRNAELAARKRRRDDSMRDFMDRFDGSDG

GST-Dm-Relish = target: T4, GST-Dm-Relish (Drosophila melanogaster, UniProt Q94527 99-473)
T4 sequence: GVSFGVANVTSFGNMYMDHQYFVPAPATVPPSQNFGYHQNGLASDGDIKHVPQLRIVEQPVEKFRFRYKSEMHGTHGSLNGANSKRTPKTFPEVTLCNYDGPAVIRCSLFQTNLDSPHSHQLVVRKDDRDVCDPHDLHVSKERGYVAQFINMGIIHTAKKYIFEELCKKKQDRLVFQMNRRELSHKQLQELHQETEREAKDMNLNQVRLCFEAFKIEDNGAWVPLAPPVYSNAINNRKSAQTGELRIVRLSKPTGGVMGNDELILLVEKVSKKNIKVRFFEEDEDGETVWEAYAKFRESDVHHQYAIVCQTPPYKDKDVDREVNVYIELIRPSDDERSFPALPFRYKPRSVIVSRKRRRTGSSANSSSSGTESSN

GST-Aq-NF-kB = target: T5, GST-Aq-NF-kB (Amphimedon queenslandica, UniProt A9Y5G7 2-389)
T5 sequence: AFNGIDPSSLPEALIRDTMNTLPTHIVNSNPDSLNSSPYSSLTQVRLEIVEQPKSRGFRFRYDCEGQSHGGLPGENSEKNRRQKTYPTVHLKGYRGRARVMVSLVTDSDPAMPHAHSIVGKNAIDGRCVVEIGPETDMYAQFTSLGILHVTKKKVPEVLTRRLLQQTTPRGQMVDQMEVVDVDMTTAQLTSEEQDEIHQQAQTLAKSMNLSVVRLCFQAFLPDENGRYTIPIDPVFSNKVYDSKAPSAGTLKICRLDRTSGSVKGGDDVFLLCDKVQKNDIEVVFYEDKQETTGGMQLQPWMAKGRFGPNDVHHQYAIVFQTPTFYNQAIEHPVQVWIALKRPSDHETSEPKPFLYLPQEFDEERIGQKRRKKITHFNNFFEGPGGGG

GST-Hu-p50 = GST-Hu-p50 (Homo sapiens, UniProt P19838 7-356)
Chain of GST-Hu-p50 (P19838 7-356): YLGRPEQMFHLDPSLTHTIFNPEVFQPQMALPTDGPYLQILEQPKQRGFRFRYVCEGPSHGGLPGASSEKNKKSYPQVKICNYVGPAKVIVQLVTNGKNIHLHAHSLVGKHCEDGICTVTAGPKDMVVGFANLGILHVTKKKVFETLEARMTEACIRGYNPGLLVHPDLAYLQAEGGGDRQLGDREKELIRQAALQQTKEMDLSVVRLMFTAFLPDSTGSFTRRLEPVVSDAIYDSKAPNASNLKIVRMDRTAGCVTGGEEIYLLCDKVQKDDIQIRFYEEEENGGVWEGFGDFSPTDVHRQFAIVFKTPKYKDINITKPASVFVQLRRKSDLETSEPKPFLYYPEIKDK

Sequence | binding signal (GST-Ap-NF-kB RHD) [z-score] | binding signal [1] [z-score] | binding signal (GST-Co-NF-kB) [z-score] | binding signal (GST-Dm-Relish) [z-score] | binding signal (GST-Aq-NF-kB) [z-score] | binding signal (GST-Hu-p50) [z-score]
CCGATTAACATCACGGAATTCCCTGATGTTAATCGGGTCTTGATTCGCTTGACGCTGCTG | 6.01 | 6.74 | 3.4 | 7.05 | 7.07 | 4.62
CCGATTAACATCAAAAGCCCCCATGATGTTAATCGGGTCTTGATTCGCTTGACGCTGCTG | 5.8 | 6.19 | 2.08 | 6.91 | 6.49 | 6.29
CCGATTAACATCAGGGGGAGTTATGATGTTAATCGGGTCTTGATTCGCTTGACGCTGCTG | 6.7 | 5.95 | 7.05 | 5.28 | 6.18 | 6.55
CCGATTAACATCAGAAATGCCCCTGATGTTAATCGGGTCTTGATTCGCTTGACGCTGCTG | 4.03 | 5.61 | 1.98 | 4.09 | 5.32 | 5.55
CCGATTAACATCAGGGCTCCCCATGATGTTAATCGGGTCTTGATTCGCTTGACGCTGCTG | 2.59 | 1.32 | 2.03 | 3.88 | 2.46 | 1.51
CCGATTAACATCAAGGGGGGACTTGATGTTAATCGGGTCTTGATTCGCTTGACGCTGCTG | 4.76 | 5.56 | 5.68 | 5.09 | 5.14 | 5.19
CCGATTAACATCAGGGGTTTTACTGATGTTAATCGGGTCTTGATTCGCTTGACGCTGCTG | 5.39 | 5.15 | 1.49 | 7.6 | 5.84 | 5.77
CCGATTAACATCAAAATAGCCCCTGATGTTAATCGGGTCTTGATTCGCTTGACGCTGCTG | 5.32 | 5.99 | 1.88 | 4.12 | 5.87 | 5.38
CCGATTAACATCAGAACATCCCCTGATGTTAATCGGGTCTTGATTCGCTTGACGCTGCTG | 6.05 | 6.64 | 3.09 | 6.69 | 5.97 | 5.45
CCGATTAACATCAATAAAATCCCTGATGTTAATCGGGTCTTGATTCGCTTGACGCTGCTG | 4.23 | 4.4 | 2.13 | 6.47 | 4.79 | 4.24
CCGATTAACATCAAAAAAACCCTTGATGTTAATCGGGTCTTGATTCGCTTGACGCTGCTG | 4.62 | 5.48 | 1.11 | 6.8 | 6.78 | 5.45
CCGATTAACATCAGAAATACCCATGATGTTAATCGGGTCTTGATTCGCTTGACGCTGCTG | 4.24 | 5.32 | 1.74 | 3 | 4.73 | 5.12
CCGATTAACATCACCCCGCCCCCTGATGTTAATCGGGTCTTGATTCGCTTGACGCTGCTG | 4.32 | 3.28 | 3.91 | 4.16 | 4.28 | 4.24
